Measurements reported in PubChem BioAssay AID1159580 (chemical genetic matrix, 2015).
The whole screen tested about 5,500 compounds, of which about 2,000 (36%) were called active. Inconclusive results (about 18%) are left out. No stated cut-off is given here; in the data, active means normalized growth mostly below about 0.91 (no sharp cut-off); inconclusive means no clear call, values can overlap the other calls; inactive means mostly above about 0.92. The list shows a part of the results.

Assay: chemical genetic growth profiling, strain panel (AID 1159580);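 further: tested at 20 µM; growth read once vehicle control cultures reached saturation at 30 °C; 1 = growth at the plate median or of vehicle wells; lower values mean less growth of the strain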
Settings: S. cerevisiae deletion strains, growth OD

Measured: normalized growth

N/C(Cc1cccc2ccccc12)=N/OC(=O)c1ccc(Cl)cc1
active: locus YHR030C, strain SLT2, active compounds read low 0.666 | locus YLR113W, strain HOG1, active compounds read low 0.858
inactive: locus YAR019C, strain CDC15, active compounds read low 0.954 | locus YBL105C, strain PKC1, active compounds read low 0.952 | locus YBR135W, strain CKS1, active compounds read low 0.947 | locus YBR136W, strain MEC1, active compounds read low 0.93 | locus YBR160W, strain CDC28, active compounds read low 0.928 | locus YDL017W, strain CDC7, active compounds read low 0.949 | locus YDL028C, strain MPS1, active compounds read low 0.916 | locus YDL101C, strain DUN1, active compounds read low 0.961 | locus YDL108W, strain KIN28, active compounds read low 0.934 | locus YDL132W, strain cdc53, active compounds read low 0.951 | locus YDL214C, strain PRR2, active compounds read low 0.85 | locus YDR052C, strain DBF4, active compounds read low 0.967 | locus YDR054C, strain cdc34, active compounds read low 0.952 | locus YDR226W, strain ADK1, active compounds read low 0.954 | locus YDR477W, strain SNF1, active compounds read low 0.937 | locus YER123W, strain YCK3, active compounds read low 0.878 | locus YER133W, strain GLC7, active compounds read low 0.889 | locus YFL009W, strain cdc4, active compounds read low 0.938 | locus YFL029C, strain CAK1, active compounds read low 0.936 | locus YFR003C, strain YPI1, active compounds read low 0.955 | locus YFR019W, strain FAB1, active compounds read low 0.928 | locus YFR028C, strain CDC14, active compounds read low 0.956 | locus YGR040W, strain KSS1, active compounds read low 0.937 | locus YGR052W, strain FMP48, active compounds read low 0.941 | locus YGR092W, strain DBF2, active compounds read low 0.931 | locus YHR079C, strain IRE1, active compounds read low 0.965 | locus YHR082C, strain KSP1, active compounds read low 0.953 | locus YHR205W, strain SCH9, active compounds read low 0.835 | locus YIL147C, strain SLN1, active compounds read low 0.94 | locus YJL095W, strain BCK1, active compounds read low 0.874 | locus YJL128C, strain PBS2, active compounds read low 0.935 | locus YJL157C, strain FAR1, active compounds read low 0.899 | locus YJR016C, strain ILV3, active compounds read low 0.962 | locus YJR066W, strain TOR1 (second series), active compounds read low 0.879 | locus YJR066W, strain TOR1, active compounds read low 0.847 | locus YKL048C, strain ELM1, active compounds read low 0.967 | locus YKL067W, strain YNK1, active compounds read low 0.846 | locus YKL101W, strain HSL1, active compounds read low 0.939 | locus YKL193C, strain SDS22, active compounds read low 0.978 | locus YKL203C, strain TOR2, active compounds read low 0.969 | locus YLR133W, strain CKI1, active compounds read low 0.876 | locus YLR403W, strain SFP1, active compounds read low 0.919 | locus YML070W, strain DAK1, active compounds read low 0.892 | locus YMR001C, strain CDC5, active compounds read low 0.963 | locus YMR205C, strain PFK2 (second series), active compounds read low 0.872 | locus YMR277W, strain FCP1, active compounds read low 0.925 | locus YNL006W, strain LST8, active compounds read low 0.977 | locus YNL020C, strain ARK1, active compounds read low 0.909 | locus YNL161W, strain CBK1, active compounds read low 0.963 | locus YNL183C, strain NPR1, active compounds read low 0.92 | locus YNL207W, strain RIO2, active compounds read low 0.932 | locus YNL222W, strain SSU72, active compounds read low 0.95 | locus YNL307C, strain MCK1 (second series), active compounds read low 0.941 | locus YOL078W, strain AVO1, active compounds read low 0.943 | locus YOL136C, strain PFK27, active compounds read low 0.927 | locus YOR061W, strain CKA2, active compounds read low 0.892 | locus YOR119C, strain RIO1, active compounds read low 0.917 | locus YOR231W, strain MKK1, active compounds read low 0.926 | locus YOR329C, strain SCD5, active compounds read low 0.968 | locus YPL031C, strain PHO85, active compounds read low 0.915 | locus YPL153C, strain RAD53, active compounds read low 0.927 | locus YPL204W, strain HRR25, active compounds read low 0.922 | locus YPL209C, strain IPL1, active compounds read low 0.964 | locus YPL256C, strain CLN2, active compounds read low 0.888 | locus YPR025C, strain CCL1, active compounds read low 0.947 | locus YPR106W, strain ISR1, active compounds read low 0.986 | locus YPR111W, strain DBF20, active compounds read low 0.916 | strain NNK1, active compounds read low 0.948 | strain TSCII, active compounds read low 0.926
